Experimental data published in PubChem BioAssay (Tox21).
Inconclusive results are not listed. Unmarked numbers belong to inactive results. The source made the active and inactive calls. Calls follow the shape of the dose curve; as a rule, active = well fitted cell-killing curve with a large enough effect in the repeat runs; inconclusive = weak or mixed curves, or effect the other way; inactive = no such curve, though single readings can be large or run the other way.

test: qHTS assay to identify small molecule antagonists of the progesterone receptor (PR) signaling pathway - cell viability counter screen (AID 1346798); settings: PR-UAS-bla HEK293T viability, CellTiter-Glo luminescence, 16 h; series mostly up to 92.4 µM; activity change, negative = cytotoxicity: at the top concentration; also: nearly all actives have a fitted effect of over 50% in size
From the text: National Center for Advancing Translational Sciences [NCATS]
NIH Chemical Genomics Center [NCGC]
U.S. Environmental Protection Agency [EPA]
National Institutes of Environmental Health Sciences [NIEHS]
National Toxicology Program [NTP]
U.S. Food and Drug Administration [FDA]
Progesterone receptor (PR), a nuclear hormone receptor, plays an important role in development, metabolic homeostasis and reproduction. It is activated by the steroid hormone progesterone. Endocrine disrupting chemicals (EDCs) and their interactions with steroid hormone receptors like PR causes disruption of normal endocrine function. To identify the compounds that inhibit PR signaling, a PR-UAS-bla GripTite cell line i.e. PR-UAS-bla HEK293T (Invitrogen, Carlsbad, CA, USA) containing a beta-lactamase reporter gene under the control of an UAS response element was used to screen Tox21 10K compound library. The cytotoxicity of the Tox21 compound library against the PR-bla cell line was tested in parallel by measuring the cell viability using CellTiter-Glo assay in the same wells.
Tox21 Assay Protocol Summary:
PR-UAS-bla HEK293T cells were dispensed at 3,000 cells/4 uL of assay medium containing 2% charcoal stripped FBS per well into black wall/clear-bottom 1536-well plates using a Multidrop Combi (ThermoFisher Scientific, Waltham, MA) dispenser. After the assay plates were incubated at a 37C and 5% CO2 for 4 hr, 23 nL of compounds dissolved in DMSO, positive controls or DMSO only was transferred to the assay plate by a Pintool station (Kalypsys, San Diego, CA), followed by addition of 1 uL of R5020 in assay medium using a Flying Reagent Dispenser (FRD, Aurora Discovery, San Diego, CA). The plates were incubated at 37C and 5% CO2 for 16 hr. Then 1 uL of LiveBLAzer B/G FRET substrate was added using a Flying Reagent Dispenser, the plates were incubated at room temperature for 2 hours, and fluorescence intensity was measured by an Envision plate reader (PerkinElmer, Shelton, CT). For cell viability readout that measures cytotoxicity, 4 uL/well of CellTiter-Glo reagent was added into the assay plates using a FRD. After 30 min incubation at room temperature, the luminescence intensity in the plates was measured using a ViewLux (PerkinElmer) plate reader.
% is scaled to controls: 0 for no effect and ±100 for the full control effect; potency is read from the fitted curve at half-maximal effect.

Structure (SMILES)	activity change, negative = cytotoxicity	Potency
O=C(C(=O)c1ccco1)c1ccco1	4.41%	
COC(C)(C)OC	9.95%	
CC[C@@H](CO)NCCN[C@@H](CC)CO	0.139% [at 42.5 µM]	
COc1cc(S(=O)(=O)Nc2ccccc2)c(OC)cc1N	-11.8%	
N[C@@H](Cc1cc(I)c(O)c(I)c1)C(=O)O	0.633% [at 42.5 µM]	
O=C1OC(=O)c2c(Br)c(Br)c(Br)c(Br)c21	10.7%	
O[C@@H](CNC[C@H](O)[C@H]1CCc2cc(F)ccc2O1)[C@@H]1CCc2cc(F)ccc2O1		29.8 µM (active)
CCCCCCCCCCCSCC(=O)O	-18.4%	
CCOC(=O)c1ccc(NC(=O)CN2CCCCC2)cc1	-19.6% [at 42.5 µM]	
CCC(C)(C)C(=O)O	0.753%	
CC1CCCO1 (stereo not given)	6.78%	
O=CNNC=O	6.96%	
Cc1cccc(C)c1NC(=O)c1cc(S(N)(=O)=O)c(Cl)cc1O	0.402% [at 42.5 µM]	
CO[C@@H]1[C@@H](OC)[C@H](C)[C@@](O)(CC(=O)O)O[C@H]1[C@H](C)[C@H]1O[C@@]2(CC[C@@](C)([C@H]3CC[C@@](C)([C@@H]4O[C@@H]([C@H]5O[C@](C)(O)[C@H](C)C[C@@H]5C)C[C@@H]4OC4C[C@H](OC)[C@@H](OC)[C@H](C)O4)O3)O2)C[C@H](O)[C@H]1C (stereo not given in full)		18.8 µM (active)
CCCCCc1ccco1	-0.858% [at 42.5 µM]	
CCN(CC)c1ccc(C(=C2C=CC(=[N+](CC)CC)C=C2)c2ccc(S(=O)(=O)O)cc2S(=O)(=O)[O-])cc1		30.6 µM (active)
CCCCOC(=O)CCCCC(=O)OCCCC	8.65%	
C=CCOC(=O)COCCC(C)C	8.26%	
CC(C)(O)CCc1ccccc1	5.11%	
O=C(O)/C=C/c1ccc(O)c(O)c1	-3.88%	

Structure (SMILES)	activity change, negative = cytotoxicity	Potency
O=C(c1ccccc1)c1ccc(O)cc1	39.6%	
O=S(=O)(Cl)c1c(Cl)cccc1Cl	6.84%	
CCCOC(=O)c1c(Cl)c(Cl)c(Cl)c(Cl)c1C(=O)OCCC	3.77%	
BrC(Br)C(Br)Br	3.13%	
CCN(CC)C(=O)N1CCN(C)CC1	0.745% [at 42.5 µM]	
CC(CN(CCN(CC(C)OCCO)CC(C)OCCO)CC(C)OCCO)OCCO (stereo not given)	6.86%	
COc1ccc(CCN(C)CCCN2CCc3cc(OC)c(OC)cc3CC2=O)cc1OC	-16.8% [at 42.5 µM]	
CCOC(=O)c1c(N)sc2c1CCN(Cc1ccccc1)C2	-3.46% [at 42.5 µM]	
O=C(NS(=O)(=O)/C=C/c1ccccc1)c1ccc(F)cc1Cl	-19.6%	
CC/C=C\C/C=C\C/C=C\CCCCCCCC(=O)OCC	17.1%	
NC(=O)CCCCC(N)=O	25.9%	
CCOc1ncc(F)c(=O)[nH]1	-0.531% [at 42.5 µM]	
CN=C(N)NC(=O)Nc1c(C)cccc1C	-5.2% [at 42.5 µM]	
CCCCCCCC/C=C/C(=O)O	-1.95% [at 42.5 µM]	
CC(C)CC(O)CC(C)C	6.5%	
NC(=O)c1ccccc1[N+](=O)[O-]	6.11%	
O=C(CCS)OCC(COC(=O)CCS)(COC(=O)CCS)COC(=O)CCS	2.91%	
O=C1NC(=O)c2cccc3cccc1c23	-12.6%	
O=c1[nH][nH]c(=O)c2cc([N+](=O)[O-])ccc12	16.8%	
COc1cc(NCc2ccc3nc(N)nc(N)c3c2C)cc(OC)c1OC	-6.86% [at 42.5 µM]	
